Source: PubChem BioAssay (National Center for Advancing Translational Sciences (NCATS))
SARS PLP yeast = inhibitors of SARS-CoV papain-like protease in yeast; S. cerevisiae expressing SARS-CoV PLpro, growth rescue; Potency, µM (top dose mostly 32.9 µM), without a hit: top-dose activity, positive = growth rescue, hits mostly activators; hit rate 0.19% among 330,000; calls by dose curve; note: potency is the fitted concentration of half-maximal effect; 0% is about no effect; nearly all actives have a fitted effect of over 55% in size
Pf growth 96h = P. falciparum growth inhibition at 96 hours | P. falciparum luciferase reporter growth, 96 h | Potency, µM (top dose mostly 28.7 µM), inactives show at the top dose activity change, negative = inhibition, hits mostly inhibitors | hit rate 6.9% among 320,000 | AID 504834; note: potency is the fitted concentration of half-maximal effect; % is set by controls: 0 for no effect and ±100 for the full control effect
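Infected RBCs, 2% Hct / 0.05% parasitemia final; luciferase-reporter P. falciparum; cpd 96 h, 37 C, 5% CO2; luciferase detection reagent; luminescence.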
Shiga inhibitor = Shiga toxin inhibition; AID 2315; inhibition, % at 38.7 µM; Vero cells, Shiga toxin protein synthesis inhibition reporter; hit rate 9.2% among 290,000; in the data active = inhibition mostly above about 28%, no sharp cut-off; inactive = mostly below about 43%; note: 0% is about no effect
Cycloheximide cs = affects cycloheximide protein synthesis inhibition readout, counter-screen | AID 2314 | hit rate 12% among 300,000 | max response, % | cell reporter, cycloheximide protein synthesis inhibition counterscreen; in the data active = max response mostly above about 13%, no sharp cut-off; inactive = mostly below about 14%; note: read at 38.3 µM for the half of the compounds with a filed dose; 0% is about no effect
AMA1-RON2 inh = disrupts binding of P. falciparum AMA1 to RON2; AlphaScreen AMA1-biotinylated RON2 peptide binding; Potency, µM (series often up to 58.2 µM), without a hit: at the top dose activity change, negative = inhibition, usual class: inhibitors; hit rate 0.2% among 360,000; AID 720542;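 note: potency is the fitted concentration of half-maximal effect; 0% = vehicle wells and -100% = peptide control; nearly all actives have a fitted effect of over 45% in size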
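AMA1 (3D7) with his tag at 25 nM final met compounds first, then biotinylated RON2 peptide at 25 nM; detection used donor plus acceptor beads, 10 µg/mL apiece, read by AlphaScreen after 30 min at room temperature.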
Pf growth 48h = inhibits P. falciparum growth in the first generation, 48 h; Potency, µM (highest dose often 28.7 µM), for inactives: at the top dose activity change, negative = inhibition, usual class: inhibitors; hit rate 5.9% among 310,000; P. falciparum luciferase growth in erythrocytes, 48 h; AID 504832; note: potency is the fitted concentration of half-maximal effect; % is set by controls: 0 for no effect and ±100 for the full control effect
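First compound was added to culture medium, then infected red cells at 0.1% parasitemia and 2% hematocrit (final). After incubation at 37 C under 5% CO2, luciferase detection reagent was dispensed and light output recorded.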
An asterisk follows results filed as active; u = inconclusive; x = not tested or not shown; + = active, no number; [ ] = dose if it differs, or a comment. Compounds with a hit are over-represented: about 19% of the library has one in this group of screens. Unless noted, calls come from the whole dose curve; as a rule, active = well fitted curve in the direction sought with a large enough effect; inconclusive = small, poorly fitted or top-dose-only effect, or another doubt; inactive = no such curve, though single readings can be large; an effect the other way counts as inactive or inconclusive.

SMILES | SARS PLP yeast | Pf growth 96h | Shiga inhibitor | Cycloheximide cs | AMA1-RON2 inh | Pf growth 48h
COC(=O)c1ccc(NC(=O)c2cccc(C)c2)cc1 | -10.0% | u | 36.8 | 18.9* | 1.4% | 106.1%
COc1ccc(-n2c(-c3ccc(Br)cc3)nc(=S)c3c2CCCC3)cc1 | -9.4% | u | -4.0 | 1.2 | -7.4% | 7.0%
COc1ccc(NC(=O)CSc2nc3ccccc3c(=O)n2CCCN2CCOCC2)c(OC)c1 | 0.7% | u | 1.5 | -4.7 | -2.3% | u
CCOc1ccc2nc(NC(=O)NC3CCCCC3)sc2c1 | 0.0% | 16.0% | -9.8 | 0.6 | 5.4% | u
CCC(=O)N(C)C[C@@H]1Oc2ncc(Br)cc2C(=O)N([C@@H](C)CO)C[C@H]1C | x | x | x | x | -6.4% | x
COC(=O)c1sccc1NC(=O)COc1ccccc1Cl | 3.4% | u | + | 33.1* | 3.7% | 46.0%
CCN(CC)c1ccc(/C=N/OCC(=O)N2CCCc3ccccc32)cc1 | -19.2% | 9.5% | 18.6 | -1.1 | 28.2µM* | -6.8%
Cc1ccc(-c2cc3nn(-c4ccccc4)c(N)c3c(=O)o2)cc1 | -0.2% | 81.1% | 75.6* | 40.2* | 6.9% | 33.7%
CSc1nc(-c2ccccc2)nn1C(=O)c1ccc(Cl)cc1 | -16.6% | u | 13.8 | 17.5* | 9.9% | 28.1%
CCOc1ccc(C(=O)/C=C/c2ccc(OC)c(OC)c2)cc1 | -2.1% | u | 25.9 | 1.2 | -27.3% | u
N#CCSc1nc2ccccc2o1 | 0.4% | 4.1% | -8.3 | 0.8 | -6.5% | 40.3%
C=CCn1c(=N)n(CC(=O)c2ccc(OC)cc2)c2ccccc21 | -2.6% | -25.0% | 20.3 | -2.5 | 1.3% | u
Cc1ccc2cc(C)c(N3CCN(c4ccccn4)CC3)nc2c1 | -18.9% | x | 51.2* | 27.6 | -1.2% | -8.6%
CN(CC(=O)Nc1ccccc1Br)C(=O)c1ccc(COc2ccccc2)cc1 | -0.6% | 2.9% | 10.6 | 18.8* | -17.6% | 1.5%
Cc1ccc(CNC(=O)CCC2CCCN(Cc3cccc4c3OCO4)C2)o1 (centres undefined) | -2.1% | 0.2% | -3.9 | -2.3 | -6.5% | -7.4%
CC1(C)O[C@@H]2C[C@H]3[C@@H]4C[C@H](F)C5=CC(=O)C=C[C@]5(C)[C@@]4(F)[C@@H](O)C[C@]3(C)[C@]2(C(=O)CO)O1 | 2.0% | u | 11.5 | 1.1 | -4.0% | u
COc1ccc(-c2csc(NC(=O)CSc3nc(C)nc4sc(C(=O)O)c(C)c34)n2)cc1 | 1.2% | u | 1.8 | -1.7 | -4.2% | u
N/C(=N\OC(=O)c1cccc(Br)c1)c1ccncc1 | 2.9% | -1.3% | 83.4* | 34.9* | -3.0% | 8.2%
CCN(CC)C(=O)Cn1c(=O)c2ccccc2n2c(=S)sc(-c3cccc(C)c3)c12 | -13.6% | 2.08µM* | -0.5 | -3.6 | -0.3% | u
COc1cc(/C=C/C(=O)c2ccc(O)cc2)ccc1OCC#N | -8.6% | u | 84.8* | 70.6* | 17.0% | 13.1µM*
Cn1c(SCC(=O)Nc2ccc3c(c2)OCO3)nnc1C(F)(F)F | 1.9% | x | x | x | -6.0% | x
CCOC(=O)Nc1ccc2nc3n(c(=O)c2c1)CCCCC3 | -3.3% | -0.1% | 45.1* | 30.8* | -6.1% | 33.7%
COC(=O)c1ccc(CN2CCN(CCc3ccccc3)C(CCO)C2)cc1 (centres undefined) | 1.4% | 33.4% | -5.4 | 2.1 | -12.9% | u
CC(C)CN(C(=O)C1CCCO1)c1c(N)n(CC(C)C)c(=O)[nH]c1=O (centres undefined) | 1.0% | 46.3% | x | x | -14.6% | -2.7%
CSc1ccc(-c2nc(CSCC(=O)N3CCOCC3)c(C)o2)cc1 | -0.8% | u | 107.6* | 26.9* | 0.6% | 41.4%
O=C(NC1CCCC1)C(c1ccncc1)N(Cc1ccccc1)C(=O)Cc1cccs1 (centres undefined) | 13.1% | u | -2.2 | -0.8 | 3.4% | u
COc1cccc(C2Nc3cc(Cl)c(S(N)(=O)=O)cc3S(=O)(=O)N2)c1 (centres undefined) | 12.1% | x | 38.1 | 5.9 | -2.9% | 4.6%
CC1(c2ccccc2)NC(=O)N(CC(=O)N2CCN(S(=O)(=O)c3cccc(C(F)(F)F)c3)CC2)C1=O (centres undefined) | x | x | x | x | 30.2% | x
COC(=O)c1nc2nc(C)cc(C(F)(F)F)n2n1 | 1.3% | 11.7µM* | -37.4 | -11.9 | 1.0% | 0.6%
Cc1ccc(-n2cccc2/C=C2/NC(=O)N(CC(=O)Nc3cccc(C)c3)C2=O)cc1 | 23.2% | 12.0% | -10.0 | 1.0 | 2.0% | 9.6%
